Records with an inconclusive call do not appear. The source made the active and inactive calls. The calls were made as follows, unless noted: active = hit-call score of the fitted dose curve at least 0.9, where 1 is the maximum; inactive = score below 0.9.
Assays:
[1] = read-out: Tissue Factor, F3 (gene 2152); test: BSK_LPS_TissueFactor: BioMAP Diversity Plus: LPS Assay for Tissue Factor Biomarker Activity (AID 2283084); details: primary human HUVEC with PBMC; actives raise or lower the signal
Procedure, shortened: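 Compound was added to an endothelial cell/PBMC co-culture, and after 24 h tissue factor (CD142) was read by ELISA. Gain or loss of signal was fitted against a DMSO baseline, and parallel SRB staining (560 nm) tracked overt cytotoxicity.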

[2] = read-out: Tumor necrosis factor (Homo sapiens) (UniProt P01375); test: BSK_LPS_TNFa: BioMAP Diversity Plus: LPS Assay for Tumour Necrosis Factor alpha (TNFa) Biomarker Activity (AID 2283085); details: primary human HUVEC with PBMC; actives raise or lower the signal;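 as to AC50: TNFa protein level quantified by ELISA in the co-culture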
Procedure, shortened: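 TNFa was quantified by ELISA in LPS-activated co-cultures of human endothelial cells and PBMC, 24 h post-dosing. Both increases and decreases versus DMSO were fitted.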

[3] = read-out: Vascular cell adhesion molecule 1 (VCAM1), VCAM1 (gene 7412); test: BSK_LPS_VCAM1: BioMAP Diversity Plus: LPS Assay for Vascular cell adhesion molecule 1 (VCAM1) Biomarker Activity (AID 2283086); details: primary human HUVEC with PBMC; actives raise or lower the signal
Procedure, shortened: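 VCAM-1 quantified by ELISA in an LPS-activated co-culture of human endothelial cells and peripheral blood mononuclear cells, read 24 h post-treatment. Fitted in both directions versus DMSO; parallel SRB staining flags overt cytotoxicity.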

CD38, CD38 (gene 952) = test: BSK_SAg_CD38: BioMAP Diversity Plus: SAg Assay for CD38 Biomarker Activity (AID 2283087); details: primary human HUVEC with PBMC; actives raise or lower the signal
Procedure, shortened: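 CD38 quantified by ELISA (fluorescence) in a superantigen-activated endothelial cell–PBMC co-culture at 24 h post-dose. Activity fitted in both directions relative to DMSO; parallel SRB and Alamar Blue cytotoxicity read-outs.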

CD40, CD40 (gene 958) = test: BSK_SAg_CD40: BioMAP Diversity Plus: SAg Assay for CD40 Biomarker Activity (AID 2283088); details: primary human HUVEC with PBMC; actives raise or lower the signal
Procedure, shortened: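 CD40 is measured by fluorescence ELISA in an endothelial/PBMC primary human co-culture at 24 h post-dose. Fitting is bidirectional, DMSO baseline. Parallel SRB staining (560 nm) flags cytotoxicity.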

CD69, CD69 (gene 969) = test: BSK_SAg_CD69: BioMAP Diversity Plus: SAg Assay for CD69 Biomarker Activity (AID 2283089); details: primary human HUVEC with PBMC; actives raise or lower the signal;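 as to AC50: cell surface CD69 protein quantified by ELISA with fluorescence detection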
Procedure, shortened: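 Values derive from bidirectional fitting relative to DMSO vehicle. Cells: umbilical vein endothelium plus peripheral blood mononuclear cells, treated 24 h before fluorescent ELISA for CD69.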

[4] = read-out: Monocyte Chemoattractant Protein-1 (MCP1), CCL2 (gene 6347); test: BSK_SAg_MCP1: BioMAP Diversity Plus: SAg Assay for Monocyte Chemoattractant Protein-1 (MCP1) Biomarker Activity (AID 2283090); details: primary human HUVEC with PBMC; actives raise or lower the signal
Procedure, shortened: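 Values derive from bidirectional fitting of ELISA-measured MCP1 against DMSO controls. Readings were taken 24 h after dosing human vascular endothelial cells co-cultured with peripheral blood mononuclear cells under superantigen stimulation.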

[5] = read-out: E-selectin (Homo sapiens) (UniProt P16581); test: BSK_SAg_Eselectin: BioMAP Diversity Plus: SAg Assay for Eselectin Biomarker Activity (AID 2283091); details: primary human HUVEC with PBMC; actives raise or lower the signal
Procedure, shortened: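 Cell-surface E-selectin is read by ELISA at 24 h in the SAg co-culture of HUVEC and PBMC. Curves are fitted in both directions relative to DMSO. Parallel SRB total-protein staining tracks overt toxicity.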

[6] = read-out: Monokine induced gamma interferon (MIG), CXCL9 (gene 4283); test: BSK_SAg_MIG: BioMAP Diversity Plus: SAg Assay for Monokine induced gamma interferon (MIG) Biomarker Activity (AID 2283092); details: primary human HUVEC with PBMC; actives raise or lower the signal
Procedure, shortened: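 Values reflect bidirectional fitting of ELISA-measured MIG against DMSO vehicle, taken 24 h after dosing of a co-culture of human umbilical vein endothelial cells and peripheral blood mononuclear cells.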

[7] = BSK_SAg_PBMCCytotoxicity: PBMC Cytotoxicity Assessment in the BioMAP Diversity Plus: SAg Assay (AID 2283093); details: primary human HUVEC with PBMC;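 also: PBMC viability measured as Alamar Blue reduction fluorescence at 546/580 nm; fitted both ways against DMSO so a hit may be loss or gain of signal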;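 as to AC50: PBMC superantigen activated with SEB plus TSST-1 one hour after compound addition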
Procedure, shortened: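 Alamar Blue reduction (6 h, 546/580 nm) reports PBMC cytotoxicity after 90 h superantigen activation (SEB, TSST-1; 20 ng/mL final each) with 1 h compound pre-treatment. Gain or loss of signal fitted versus DMSO.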

[8] = read-out: Interleukin-8 (IL8), CXCL8 (gene 3576); test: BSK_SAg_IL8: BioMAP Diversity Plus: SAg Assay for Interleukin-8 (IL8) Biomarker Activity (AID 2283094); details: primary human HUVEC with PBMC; actives raise or lower the signal
Procedure, shortened: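 ELISA readout of IL-8 from a superantigen-activated endothelial/PBMC primary human co-culture, taken 24 h post-dosing and fitted in both directions against DMSO; parallel SRB total-protein staining flags overt cytotoxicity.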

[9] = BSK_SAg_Proliferation: Cell Proliferation Assessment in the BioMAP Diversity Plus: SAg Assay (AID 2283095); details: primary human HUVEC with PBMC;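 also: relative cell number as total protein by SRB absorbance in sub-confluent culture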
Procedure, shortened: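 Relative cell number in the endothelial cell/PBMC co-culture was quantified at 96 h by SRB staining (0.1% SRB, 10% TCA fixation, read at 560 nm). Curves were fitted in both directions relative to DMSO baseline.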

[10] = BSK_SAg_SRB: Viability Assessment in the BioMAP Diversity Plus: SAg Assay (AID 2283096); details: primary human HUVEC with PBMC;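 also: cells read one day after compound addition; hits may be either gain or loss of signal compared with DMSO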
Procedure, shortened: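 This overt-cytotoxicity endpoint quantifies protein in human endothelial/PBMC co-cultures at 24 h using SRB absorbance (560 nm) after trichloroacetic acid fixation. Values reflect signal change from the DMSO negative control, fitted bidirectionally.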

[11] = biological target: human CYP2A6, CYP2A6 (gene 1548) (UniProt P11509); test: NVS_ADME_hCYP2A6: NovaScreen (NVS) CYP450-related Enzyme Activity (ADME) Assay for human CYP2A6 (AID 2283099; active = hit-call score of the fitted dose curve at least 0.9, where 1 is the maximum)
human CYP2A6, CYP2A6 (gene 1548), sequence (P11509 whole entry, looked up): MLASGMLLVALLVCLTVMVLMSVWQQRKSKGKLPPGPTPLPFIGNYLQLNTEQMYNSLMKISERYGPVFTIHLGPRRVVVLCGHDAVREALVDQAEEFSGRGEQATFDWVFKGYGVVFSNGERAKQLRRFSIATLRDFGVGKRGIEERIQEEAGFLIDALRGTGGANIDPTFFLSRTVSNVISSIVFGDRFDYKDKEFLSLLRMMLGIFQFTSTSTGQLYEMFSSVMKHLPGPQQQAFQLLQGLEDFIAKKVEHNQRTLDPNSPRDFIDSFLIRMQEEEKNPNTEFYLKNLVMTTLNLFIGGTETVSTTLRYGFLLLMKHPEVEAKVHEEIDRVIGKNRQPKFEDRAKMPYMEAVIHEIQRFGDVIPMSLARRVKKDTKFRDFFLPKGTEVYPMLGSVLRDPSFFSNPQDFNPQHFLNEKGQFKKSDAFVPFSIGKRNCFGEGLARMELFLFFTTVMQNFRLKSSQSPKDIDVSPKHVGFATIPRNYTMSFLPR
Procedure, shortened: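 Compounds screened at 10 uM (duplicate) and, if active, titrated to a 20 uM top concentration against insect-cell-expressed CYP2A6. Loss of fluorescent product signal after 0.5 h, relative to acetonitrile baseline, indicates inhibition.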

[12] = biological target: Cytochrome P450 3A4 (Homo sapiens) (UniProt P08684); test: NVS_ADME_hCYP3A4: NovaScreen (NVS) CYP450-related Enzyme Activity (ADME) Assay for human CYP3A4 (AID 2283110; active = hit-call score of the fitted dose curve at least 0.9, where 1 is the maximum)
Cytochrome P450 3A4 (Homo sapiens), sequence (P08684 whole entry, looked up): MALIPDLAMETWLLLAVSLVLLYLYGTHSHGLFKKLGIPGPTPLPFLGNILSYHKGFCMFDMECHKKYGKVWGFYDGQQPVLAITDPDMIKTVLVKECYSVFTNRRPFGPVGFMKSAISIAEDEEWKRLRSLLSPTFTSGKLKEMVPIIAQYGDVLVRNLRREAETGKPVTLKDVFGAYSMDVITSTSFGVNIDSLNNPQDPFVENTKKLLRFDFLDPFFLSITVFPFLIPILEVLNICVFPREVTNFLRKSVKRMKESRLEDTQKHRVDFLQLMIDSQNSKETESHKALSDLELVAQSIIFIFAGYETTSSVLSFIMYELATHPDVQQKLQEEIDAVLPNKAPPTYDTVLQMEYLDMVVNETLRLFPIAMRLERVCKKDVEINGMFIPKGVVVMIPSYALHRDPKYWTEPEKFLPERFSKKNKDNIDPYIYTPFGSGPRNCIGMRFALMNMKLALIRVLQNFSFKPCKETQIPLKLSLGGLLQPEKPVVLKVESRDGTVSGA
Procedure, shortened: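 Activity is derived from decreased fluorescence intensity relative to acetonitrile, measured 0.33 hour after dosing insect-cell-expressed CYP3A4 in a cell-free format. Screening used 10 uM in duplicate before concentration-response follow-up.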

[13] = biological target: human CYP1A2, CYP1A2 (gene 1544) (UniProt P05177); test: NVS_ADME_hCYP1A2: NovaScreen (NVS) CYP450-related Enzyme Activity (ADME) Assay for human CYP1A2 (AID 2283102; active = hit-call score of the fitted dose curve at least 0.9, where 1 is the maximum;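 also: fluorescence from turnover of a fluorogenic substrate by recombinant insect-cell CYP1A2; potency for inhibition since loss of fluorescence marks reduced CYP1A2 activity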)
human CYP1A2, CYP1A2 (gene 1544), sequence (P05177 whole entry, looked up): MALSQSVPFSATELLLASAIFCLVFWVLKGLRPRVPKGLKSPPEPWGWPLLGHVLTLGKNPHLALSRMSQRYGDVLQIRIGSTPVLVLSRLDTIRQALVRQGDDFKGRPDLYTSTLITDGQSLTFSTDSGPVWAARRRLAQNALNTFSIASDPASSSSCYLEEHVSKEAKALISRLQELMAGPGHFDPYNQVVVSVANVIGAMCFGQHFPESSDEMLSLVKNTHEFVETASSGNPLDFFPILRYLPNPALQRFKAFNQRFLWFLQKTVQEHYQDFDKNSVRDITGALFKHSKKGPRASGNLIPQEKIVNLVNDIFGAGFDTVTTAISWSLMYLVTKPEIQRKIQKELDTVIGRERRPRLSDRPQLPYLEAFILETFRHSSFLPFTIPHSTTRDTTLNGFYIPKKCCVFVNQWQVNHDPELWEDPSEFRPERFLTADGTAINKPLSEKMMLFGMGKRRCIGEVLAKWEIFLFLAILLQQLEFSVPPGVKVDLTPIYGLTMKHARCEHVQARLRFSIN
Procedure, shortened: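 Enzyme activity of insect-cell-expressed human CYP1A2 measured by fluorescence 0.5 h after compound addition, relative to acetonitrile. Compounds first tested in duplicate at 10 uM, actives followed up in concentration series.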

[14] = biological target: human CYP1A1, CYP1A1 (gene 1543) (UniProt P04798); test: NVS_ADME_hCYP1A1: NovaScreen (NVS) CYP450-related Enzyme Activity (ADME) Assay for human CYP1A1 (AID 2283100; active = hit-call score of the fitted dose curve at least 0.9, where 1 is the maximum)
human CYP1A1, CYP1A1 (gene 1543), sequence (P04798 whole entry, looked up): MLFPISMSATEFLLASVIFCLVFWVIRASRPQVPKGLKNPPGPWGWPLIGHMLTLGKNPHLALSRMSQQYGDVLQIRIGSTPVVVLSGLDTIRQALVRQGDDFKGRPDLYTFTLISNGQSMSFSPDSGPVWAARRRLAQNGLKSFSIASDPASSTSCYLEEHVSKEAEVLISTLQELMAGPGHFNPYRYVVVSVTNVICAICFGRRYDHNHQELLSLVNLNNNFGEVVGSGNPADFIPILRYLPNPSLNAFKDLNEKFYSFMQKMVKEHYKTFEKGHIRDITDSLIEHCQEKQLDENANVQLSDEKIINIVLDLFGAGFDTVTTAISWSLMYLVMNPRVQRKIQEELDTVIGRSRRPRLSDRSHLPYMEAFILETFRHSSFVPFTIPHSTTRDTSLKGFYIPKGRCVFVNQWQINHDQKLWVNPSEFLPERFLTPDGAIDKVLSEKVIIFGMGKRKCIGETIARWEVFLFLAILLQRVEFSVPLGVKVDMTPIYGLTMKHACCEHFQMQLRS
Procedure, shortened: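 Chemicals were first tested in duplicate at 10 uM, and those passing a 30% inhibition threshold were rerun as concentration series topping at 20 uM. Fluorescence read-out of recombinant enzyme turnover after 1 h, relative to acetonitrile.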

[15] = biological target: human CYP2B6, CYP2B6 (gene 1555) (UniProt P20813); test: NVS_ADME_hCYP2B6: NovaScreen (NVS) CYP450-related Enzyme Activity (ADME) Assay for human CYP2B6 (AID 2283101; active = hit-call score of the fitted dose curve at least 0.9, where 1 is the maximum)
human CYP2B6, CYP2B6 (gene 1555), sequence (P20813 whole entry, looked up): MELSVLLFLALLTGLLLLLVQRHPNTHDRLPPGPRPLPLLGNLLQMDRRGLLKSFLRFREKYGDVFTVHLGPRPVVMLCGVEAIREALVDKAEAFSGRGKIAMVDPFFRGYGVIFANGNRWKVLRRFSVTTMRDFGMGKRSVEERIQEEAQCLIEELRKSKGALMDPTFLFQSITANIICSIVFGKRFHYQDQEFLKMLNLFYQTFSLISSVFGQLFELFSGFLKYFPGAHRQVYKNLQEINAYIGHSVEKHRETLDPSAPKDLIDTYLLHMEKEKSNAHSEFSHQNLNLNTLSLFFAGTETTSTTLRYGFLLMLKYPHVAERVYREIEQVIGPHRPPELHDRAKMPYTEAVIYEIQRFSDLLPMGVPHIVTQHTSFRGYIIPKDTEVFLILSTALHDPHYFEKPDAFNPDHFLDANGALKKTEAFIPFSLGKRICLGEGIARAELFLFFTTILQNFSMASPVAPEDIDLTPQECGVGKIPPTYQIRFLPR
Procedure, shortened: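 Compounds were first screened in duplicate at 10 uM against recombinant enzyme, with the fluorescent product measured after 1 hour. Active compounds were retested over a concentration series. Loss of fluorescence versus acetonitrile control was scored as reduced enzyme activity.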

[16] = biological target: human CYP2D6, CYP2D6 (gene 1565) (UniProt P10635); test: NVS_ADME_hCYP2D6: NovaScreen (NVS) CYP450-related Enzyme Activity (ADME) Assay for human CYP2D6 (AID 2283107; active = hit-call score of the fitted dose curve at least 0.9, where 1 is the maximum)
human CYP2D6, CYP2D6 (gene 1565), sequence (P10635 whole entry, looked up): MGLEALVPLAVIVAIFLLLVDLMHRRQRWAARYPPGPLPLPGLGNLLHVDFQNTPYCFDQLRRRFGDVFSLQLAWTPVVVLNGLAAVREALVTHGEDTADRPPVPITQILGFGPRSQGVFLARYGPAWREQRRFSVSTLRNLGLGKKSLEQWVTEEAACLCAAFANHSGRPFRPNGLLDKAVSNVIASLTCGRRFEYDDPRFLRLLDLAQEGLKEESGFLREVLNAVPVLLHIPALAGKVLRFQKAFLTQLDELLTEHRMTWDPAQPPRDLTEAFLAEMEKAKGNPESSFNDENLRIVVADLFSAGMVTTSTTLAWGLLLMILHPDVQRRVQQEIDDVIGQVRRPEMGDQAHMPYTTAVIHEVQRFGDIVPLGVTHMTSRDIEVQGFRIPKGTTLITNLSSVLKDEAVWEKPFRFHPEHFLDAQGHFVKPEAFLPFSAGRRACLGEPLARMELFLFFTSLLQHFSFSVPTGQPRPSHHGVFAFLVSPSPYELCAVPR
Procedure, shortened: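 Fluorescence readout of recombinant CYP2D6 (insect-cell derived) activity after 1 h incubation with test chemical. Acetonitrile served as baseline, loss-of-signal direction. Single-concentration duplicate screening at 10 uM preceded concentration-response retesting.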

Measured: AC50

Tumor necrosis factor (Homo sapiens), sequence (P01375 whole entry, looked up): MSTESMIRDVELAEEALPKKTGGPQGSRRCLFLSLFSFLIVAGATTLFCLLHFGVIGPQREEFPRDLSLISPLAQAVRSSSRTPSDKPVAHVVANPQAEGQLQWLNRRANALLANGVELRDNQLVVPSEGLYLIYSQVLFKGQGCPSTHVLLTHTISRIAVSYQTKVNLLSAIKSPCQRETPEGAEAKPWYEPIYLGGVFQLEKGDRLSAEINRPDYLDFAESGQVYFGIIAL
E-selectin (Homo sapiens), sequence (P16581 whole entry, looked up): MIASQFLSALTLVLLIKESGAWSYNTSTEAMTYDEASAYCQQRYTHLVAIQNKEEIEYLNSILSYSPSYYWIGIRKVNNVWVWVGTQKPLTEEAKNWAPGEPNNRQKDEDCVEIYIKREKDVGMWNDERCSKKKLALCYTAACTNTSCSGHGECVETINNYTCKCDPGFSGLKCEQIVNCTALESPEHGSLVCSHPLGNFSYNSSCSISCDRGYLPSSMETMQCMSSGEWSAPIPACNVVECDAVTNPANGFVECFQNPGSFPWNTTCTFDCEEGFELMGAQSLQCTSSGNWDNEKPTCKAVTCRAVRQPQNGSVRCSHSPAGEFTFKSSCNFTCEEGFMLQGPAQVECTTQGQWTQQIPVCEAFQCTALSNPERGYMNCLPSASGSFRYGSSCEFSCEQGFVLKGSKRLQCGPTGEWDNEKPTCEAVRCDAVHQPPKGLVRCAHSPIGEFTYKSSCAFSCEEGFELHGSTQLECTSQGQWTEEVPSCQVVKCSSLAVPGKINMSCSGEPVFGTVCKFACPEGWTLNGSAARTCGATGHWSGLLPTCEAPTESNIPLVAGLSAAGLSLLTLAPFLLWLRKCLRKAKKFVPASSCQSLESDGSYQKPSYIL

CC[C@H](NC(=O)c1cc(F)ccc1NS(=O)(=O)c1cccc2cccnc12)c1ccccc1
active: CD40, CD40 (gene 958) 6.29 µM | CD69, CD69 (gene 969) 10.5 µM | [4] 5.84 µM | [5] 4 µM | [8] 8.99 µM | [9] 22.5 µM
not listed: [13] | [14] | [15] | [16]
inactive: all other assays above

CC(C)(c1cc(Br)c(O)c(Br)c1)c1cc(Br)c(O)c(Br)c1
active: [1] 30.1 µM | [2] 19.1 µM | [3] 26.7 µM | CD38, CD38 (gene 952) 27.9 µM | CD40, CD40 (gene 958) 23 µM | CD69, CD69 (gene 969) 28.4 µM | [4] 29 µM | [5] 22.1 µM | [6] 36.1 µM | [7] 33.3 µM | [8] 30.4 µM | [9] 25.4 µM | [10] 29.4 µM

O=C(OCCCCCCOC(=O)c1ccccc1)c1ccccc1
active: [2] 4.86 µM | [13] 5.42 µM
not listed: [11] | [12] | [14] | [15] | [16]
inactive: all other assays above

O=c1[nH]sc2ccccc12
active: [1] 17.7 µM | [2] 9.18 µM | [3] 9.14 µM | CD38, CD38 (gene 952) 8.45 µM | CD40, CD40 (gene 958) 7.92 µM | CD69, CD69 (gene 969) 13.1 µM | [4] 15.3 µM | [5] 12.3 µM | [6] 28.8 µM | [7] 3.66 µM | [8] 23.2 µM | [9] 0.77 µM | [10] 26.8 µM | [14] 5.11 µM | [15] 0.721 µM

CCN(CC)C(=O)c1cc(S(=O)(=O)Cc2ccccc2)c(N2CCC(c3ccccc3)CC2)cc1N(CC)CCN(C)C
active: [1] 33.5 µM | [2] 12.4 µM | [3] 11.5 µM | CD38, CD38 (gene 952) 9.58 µM | CD40, CD40 (gene 958) 10.4 µM | CD69, CD69 (gene 969) 9.82 µM | [4] 11.8 µM | [5] 11.4 µM | [6] 15.2 µM | [7] 6.84 µM | [8] 5.2 µM | [9] 5.1 µM | [10] 12.7 µM | [16] 5.11 µM | [12] 4.11 µM

COc1ccc2cc(S(=O)(=O)N[C@H](CC(=O)N[C@H](Cc3ccc(CN4[C@H](C)CCC[C@@H]4C)cc3)C(=O)N(C)C(C)C)c3ccc4c(c3)OCO4)ccc2c1
active: [1] 33.9 µM | [2] 33.6 µM | [3] 11.3 µM | CD38, CD38 (gene 952) 26.2 µM | CD40, CD40 (gene 958) 24 µM | CD69, CD69 (gene 969) 24.5 µM | [4] 19.1 µM | [5] 31.7 µM | [6] 35.2 µM | [7] 14.6 µM | [8] 14.8 µM | [9] 12 µM | [10] 17.3 µM | [16] 0.305 µM | [12] 0.861 µM
inactive: [14]
